Bioassay records: PubChem BioAssay, several laboratories
Compounds with a hit are over-represented: about 2.5% of the library has one in this group of screens.
PfM18AAP inh-1: PfM18AAP inhibitors, malaria aminopeptidase, primary screen, biochemical, QFRET, recombinant enzyme; M18 aspartyl aminopeptidase (Plasmodium falciparum 3D7); H-Glu-NHMec fluorogenic cleavage; inhibition, % at 7.35 µM; hit rate 1.2% among 290,000; AID 1822, 2009;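 active = inhibition above the campaign mean inhibition over all tested compounds plus 3 SD, cut at about 28% in these data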;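 also: 0% = plate median of test compound wells and 100% = 2 mM ZnCl2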
G6PDH CS: L. mesenteroides G6PDH inhibitors, counter-screen for G6PDH-coupled screening assays, biochemical, Leuconostoc mesenteroides enzyme. inhibition, % at 5 µM. Purified L. mesenteroides G6PDH, diaphorase/resazurin coupled fluorescence, 45 min. AID 1020, 2008. glucose-6-phosphate dehydrogenase [Leuconostoc mesenteroides]. hit rate 0.12% among 200,000; in the data active = inhibition above about 50%
p97 inhibitor: inhibitors of human p97 ATPase, primary screen, biochemical | Transitional endoplasmic reticulum ATPase (Homo sapiens), P55072 | AID 1481, 2009 | inhibition, % at 8 µM | hit rate 0.42% among 220,000 | recombinant p97 ATPase, Kinase-Glo ATP luminescence, 3 h; in the data active = inhibition above about 15%;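 also: 0% = DMSO vehicle and 100% = wells lacking enzyme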
SUMO HTRF inh: inhibitors of in vitro SUMOylation cascade, primary screen, biochemical, HTRF, uHTS. HTRF SUMOylation assay, SAE1/SAE2 + UBC9. inhibition, % at 35 µM. hit rate 0.36% among 290,000; in the data active = inhibition above about 50%, passing the limit was not always enough
Target sequence (P63279 whole entry, looked up): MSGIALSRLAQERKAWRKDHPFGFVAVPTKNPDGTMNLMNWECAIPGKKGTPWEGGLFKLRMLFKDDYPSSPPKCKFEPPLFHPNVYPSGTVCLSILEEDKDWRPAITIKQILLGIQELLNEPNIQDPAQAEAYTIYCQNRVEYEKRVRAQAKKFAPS
PHOSPHO1 inh: PubChem AID 1565. recombinant PHOSPHO1, absorbance phosphatase assay. inhibition, % at 13.3 µM. hit rate 1.1% among 290,000; in the data active = inhibition above about 60%
Target sequence (Q8TCT1 whole entry, looked up): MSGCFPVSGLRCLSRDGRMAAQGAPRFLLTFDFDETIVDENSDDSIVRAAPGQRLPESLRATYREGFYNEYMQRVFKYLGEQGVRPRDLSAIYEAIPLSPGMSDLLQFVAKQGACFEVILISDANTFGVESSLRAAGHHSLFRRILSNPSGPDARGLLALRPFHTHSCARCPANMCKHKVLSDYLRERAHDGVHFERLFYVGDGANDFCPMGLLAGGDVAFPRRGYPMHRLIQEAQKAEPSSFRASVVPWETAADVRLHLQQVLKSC
HDAC3 inhib: HDAC3 deacetylase inhibitors, primary screen, biochemical, fluorescence, cell-free homogeneous; Histone deacetylase 3 (Homo sapiens), O15379; recombinant HDAC3, fluorogenic peptide/trypsin coupled; inhibition, % at 8.3 µM; hit rate 0.15% among 320,000; AID 2718, 2010; in the data active = inhibition above about 26%, passing the limit was not always enough
PfM18AAP inh-2: PfM18AAP inhibitors, malaria aminopeptidase, confirmation, biochemical, QFRET, recombinant enzyme, triplicate. H-Glu-NHMec fluorogenic cleavage. hit rate 28% among 2,400. shares compounds with PfM18AAP inh-1. AID 2170, 2009. inhibition, % at 7.35 µM;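 active = mean inhibition over replicate wells above the hit cutoff set for the earlier primary screen, cut at about 29% in these data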;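 also: 0% = median of test compound wells and 100% = 2 mM ZnCl2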
CTSL1 confirm: cathepsin L1 inhibitors, retest, confirmation, counter-screen for PFM18AAP inhibitor project, biochemical, QFRET, triplicate; purified cathepsin L1, Z-Leu-Arg-MCA fluorescence; AID 2178, 2009; inhibition, % at 5.96 µM; shares compounds with PfM18AAP inh-1; 2,400 tested, under 10 active;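 active = average inhibition across replicates above the hit cutoff set in the earlier primary screen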;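 also: 0% = median of test compound wells and 100% = Z-Phe-Ala-diazomethylketone 1 µM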
Starred values were filed as active, the others as inactive; ? = inconclusive; nt = not tested or not shown.

SMILES	PfM18AAP inh-1	G6PDH CS	p97 inhibitor	SUMO HTRF inh	PHOSPHO1 inh	HDAC3 inhib	PfM18AAP inh-2	CTSL1 confirm
O=C(NNC(=S)Nc1cccc(Cl)c1)c1ccccc1OC(F)F	-8	-9	-3	-13	0	4	nt	nt
COc1ccc(S(=O)(=O)Oc2cccc(C(=S)N3CCOCC3)c2)cc1	6	nt	nt	-6	28	-1	nt	nt
NC(=S)NNc1ccnc2cc(Cl)ccc12	55*	-1	-1	-4	-4	-2	28*	4
CC(=O)Sc1nc(-c2ccccc2)[nH]c1S(=O)(=O)c1ccc(C)cc1	55*	15	4	10	29	-2	5	-5
O=C(NNc1ccc(F)cc1F)c1c(F)cccc1Cl	33*	nt	4	6	42	6	6	2
CCNC(=S)NNC(=O)c1cccs1	36*	2	4	14	12	-1	13	1
Cc1ccccc1C(=O)Nn1cnnc1	33*	nt	nt	-1	19	-5	24	-4
CCCCOc1ccccc1/C=N/NC(=O)CC#N	38*	9	-2	18	20	1	-13	-6
CN(C(=O)C(Cl)Cl)C1CC2C=CC1C2 (centres undefined)	0	nt	5	3	12	3	nt	nt
Nc1nc(Nc2ccccc2)n[nH]1	45*	nt	2	11	55	nt	4	2
O=C1N(c2cccc3ccccc23)C(c2ccccc2)N2CCCN12 (centres undefined)	-1	4	-3	2	2	2	nt	nt
CC(C(=O)Nc1ncn[nH]1)N1C(=O)c2ccccc2C1=O (centres undefined)	51*	7	5	6	11	5	51*	-5
C(=C\c1ccccc1)/C=N/Nc1nc2ccccc2s1	5	5	-2	14	18	-3	nt	nt
C=CCc1cccc(C=Nc2ccc(Br)cc2)c1O	3	-1	2	-2	11	2	nt	nt
COc1ccc(OC)c(NC(=O)CCN2C(=O)c3ccccc3C2=O)c1	-3	nt	nt	-2	25	-5	nt	nt
Oc1ccc(N2CCN(c3ccnc4cc(Cl)ccc34)CC2)cc1	38*	nt	nt	-3	23	-7	-13	2
CCc1ccc(N(CC(=O)NCc2ccco2)C(=O)CCC(=O)Nc2nccs2)cc1	0	nt	nt	4	27	3	nt	nt
Oc1ccc(-c2csc(Nc3ccccn3)n2)c(O)c1	34*	nt	nt	-4	-19	?	13	-1
N#CC1(NC(=O)CN2C(=O)NC(c3ccccc3)(c3ccccc3)C2=O)CCCC1	nt	nt	nt	nt	nt	6	nt	nt
Cn1c(SCC(=O)c2ccc(-c3ccccc3)cc2)nnc1-c1ccco1	-12	-52	-4	2	-3	8	nt	nt
CC(NCc1cc(Br)ccc1OCC(N)=O)C12CC3CC(CC(C3)C1)C2 (centres undefined)	5	nt	nt	16	8	-2	nt	nt
N#Cc1cnc2ncnn2c1-c1ccccc1	56*	-4	1	13	9	2	-23	-6
S=C(c1ccc(Cl)cc1)N1CCN(Cc2ccccc2)CC1	-10	2	-4	-4	-9	-6	nt	nt
Cc1nnc(-c2ccc(N3CCCCCC3)c([N+](=O)[O-])c2)o1	-4	nt	0	13	24	-2	nt	nt
O=C(N/N=C/c1ccc(O)c(O)c1)c1ccc(CSc2cccc3cccnc23)cc1	57*	1	3	-2	3	6	49*	-5
CC(=O)Nc1ccc(C(=O)NNC(=O)c2cccs2)cc1	13	-7	-1	-8	0	-3	nt	nt
